Source: PubChem BioAssay (NCI)
Compounds without any hit were thinned out: in the full panel of roughly 83,000, 20% have a hit.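 Plates (96-well) were seeded with cells, treated with compound at one concentration, and incubated for 48 hours before percent growth was determined.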 A number with no mark means an inactive call. Calls of active or inactive are those of the source. Rule for the calls: active = growth percent below 10; inactive = the rest.

Legend:
Assay in all cases: NCI-60 one-dose screen, 48 h (100 = growth as untreated, 0 = no growth, -100 = all killed)
Settings in all cases: 10 µM unless noted
[1] = system: SK-MEL-2 melanoma
[2] = system: EKVX NSCLC
[3] = system: SN12C renal
[4] = system: UO-31 renal
[5] = system: TK-10 renal
[6] = system: ACHN renal
[7] = system: CAKI-1 renal
[8] = system: A498 renal
[9] = system: CCRF-CEM leukemia
[10] = system: MOLT-4 leukemia
[11] = system: SR leukemia
[12] = system: RPMI-8226 leukemia
[13] = system: OVCAR-8 ovarian
[14] = system: OVCAR-5 ovarian
[15] = system: OVCAR-4 ovarian
[16] = system: SK-OV-3 ovarian
[17] = system: IGROV1 ovarian
[18] = system: HS 578T breast
[19] = system: NCI/ADR-RES ovarian

Structure (SMILES)	growth [1]	growth [2]	growth [3]	growth [4]	growth [5]	growth [6]	growth [7]	growth [8]	growth [9]	growth [10]	growth [11]	growth [12]	growth [13]	growth [14]	growth [15]	growth [16]	growth [17]	growth [18]	growth [19]
CCc1cc(O)ccc1Nc1cc(-c2ccc(-n3cccn3)cc2)[nH]n1	87.3%	63%	73.5%	50.9%	98.6%	43.9%	44.8%	92.9%	60.4%	43.6%	68.9%	53.5%	58%	78.5%	49%	87.2%	86.4%	105%	63.8%
N#Cc1c(-c2ccc(Br)cc2)cc(-c2c[nH]c3ccccc23)nc1N	39.6%	51.6%	66.3%	43.6%	96.8%	57.4%	30.9%	63.7%	34.1%	41.4%	25.4%	34.4%	66.4%	63.9%	74.7%	52.6%	34.4%	58.6%	24.9%
CCOP(=O)(OCC)OC[C@]12CCC(C)(C)C[C@H]1C1=CC[C@@H]3[C@@]4(C)CC[C@H](OP(=O)(OCC)OCC)C(C)(C)[C@@H]4CC[C@@]3(C)[C@]1(C)CC2	88.2%	55%	55.3%	34.2%	67.4%	67.2%	45.9%	79.8%	49.2%	32.7%	35%	5.23% (active)	60.4%	75.2%	65.9%	73.2%	68.1%	83.2%	65.8%
O=C(COc1ccc(/C=C2\C(=O)Nc3ccc(F)cc32)cc1)Nc1ccccc1	122%	95.8%	102%	85.4%	118%	93.7%	82.4%	99%	96.9%	99.2%	86.1%	103%	98.7%	95.8%	100%	96.9%	109%	105%	101%
O=C1C(N2CCN(c3ccccc3)CC2)=C(Cl)C(=O)c2ncccc21	97.1%	101%	58.2%	14.9%	123%	-3.31% (active)	39.9%	104%	6.08% (active)	9.67% (active)	3.69% (active)	35.5%	73.5%	107%	66%	91.5%	70%	79.8%	77%
Cc1ncn(-c2ccc(/C=N/Nc3ccnc4cc(Cl)ccc34)cc2)c1C	-17.3% (active)	99.8%	-55.8% (active)	-66.9% (active)	-11.7% (active)	-91.1% (active)	-48.9% (active)	86.5%	3.17% (active)	1.04% (active)	-21.3% (active)	-27.2% (active)	-57.5% (active)	102%	-68.3% (active)	102%	61.7%	-16.1% (active)	8.02% (active)
CC[C@]12CC(C(=O)OC)=C3Nc4ccccc4[C@@]34CCN(C14)[C@@H]1c3cc4c(cc3O[C@@H]1[C@H]2O)NC1=C(C(=O)OC)C[C@@]2(CC)C3N(CC[C@@]143)C[C@H]1O[C@H]12 (some centres not stated)	40.8%	26.1%	31.1%	7.33% (active)	6.66% (active)	11.1%	8.4% (active)	-46.1% (active)	12.6%	14%	6.59% (active)	-3% (active)	24.4%	38.6%	33.2%	27.9%	15.9%	12.2%	1.07% (active)
Brc1cc(-c2cc(-c3ccc4c(c3)OC=CO4)[nH]n2)cs1	106%	72.8%	98.8%	71.2%	192%	93.7%	63.8%	87.1%	89.9%	78.7%	60.9%	81%	99.4%	115%	97%	86%	66.1%	90%	65.4%
